Only some compounds are listed: those with a hit (about 3% of all), similar ones and a draw of the others.
MITF act: increases MITF-driven TRPM1 promoter luciferase signal. SK-MEL-5 TRPM1-promoter luciferase, 24 h; % of positive control, neutral wells = 0. activation, % at 12.5 µM. 300,000 tested, 0.75% active. AID 588334;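 active = mean activation of at least 80% with every replicate also reaching 80%; inconclusive = mean reaches 80% but some replicate falls short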
esBAF inh: blocks esBAF chromatin remodeling in mouse ES cells; Bmi1-luciferase knock-in reporter, 24 h; 100% = twice the neutral-well signal; reporter increase, % at 12.5 µM; 350,000 tested, 2% active; in the data active = activation above about 40%; inconclusive = no clear call, values can overlap the other calls;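 also: a rise in the Bmi1 reporter signal indicates esBAF inhibition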
Wnt act: Wnt/beta-catenin pathway activation | 300,000 tested, 1.2% active | activation, % at 9.35 µM | Wnt/beta-catenin reporter cell assay, activator, plate reader | AID 743398; in the data active = activation above about 30%, passing the limit was not always enough; inconclusive = no clear call, values can overlap the other calls
C2C12 statin: suppressors of simvastatin-induced myotoxicity in C2C12 myotubes; rescue of ATP level, % at 7.49 µM; 330,000 tested, 0.78% active; AID 602340; ATP luminescence, 48 h; scaled: DMSO 0, geranylgeraniol control 100;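 active = mean ATP rescue above about 67%, or every replicate alone reaching that limit, limit read from the data, passing the limit was not always enough; inconclusive = no clear call, values can overlap the other calls; inactive = mean under the limit and some replicate under it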;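 also: myotubes were challenged with 10 µM simvastatin during compound exposure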
Each line names hits and unclear results; the compound was inactive in the other large screens.

Cc1cc(NC(=O)CSc2ccccn2)cc(NC(=O)CSc2ccccn2)c1	none
O=C(N/N=C/c1cccc([N+](=O)[O-])c1)c1ccc2c(c1)OCCO2	esBAF inh 44, Wnt act 40 (no result: MITF act)
COc1cccc(N=c2oc3ccc(OC)cc3cc2-c2nc3ccccc3[nH]2)c1	none
O=C([C@@H]1[C@@H](CO)[C@@H]2Cn3c(ccc(-c4ccccc4)c3=O)[C@@H]2N1CCC(F)(F)F)N1CCOCC1	none (no result: MITF act, Wnt act)
Cc1cc(=O)[nH]c(SCC2(O)C3CC4CC(C3)CC2C4)n1 (centres undefined)	C2C12 statin 113 (no result: MITF act)
O=C(CSc1ccccn1)Nc1ccc2c(c1)CCC2	MITF act 110, esBAF inh 77 (no result: Wnt act)
CC(C)NC(=O)Nc1cccc2c1O[C@H](CN(C)Cc1ccc(-c3ccccc3)cc1)[C@H](C)CN([C@@H](C)CO)C2=O	none (no result: MITF act, Wnt act)
c1ccc(-n2nnc3ccccc32)nc1	esBAF inh 61 (no result: Wnt act)
COc1ccc(S(=O)(=O)N(C)C[C@@H]2Oc3ccc(NC(=O)Cn4cnnn4)cc3C(=O)N([C@H](C)CO)C[C@H]2C)cc1	none (no result: MITF act, Wnt act, C2C12 statin)
Oc1ccccc1-c1cc(-c2ccccc2)n[nH]1	Wnt act 53
O=C1CC(c2ccc(O)cc2)Oc2ccccc21 (centres undefined)	MITF act 83
COc1ccc(-c2noc(CCCCC(=O)N3CCN(c4cc(C)ccc4C)CC3)n2)cc1	none
C[C@@H]1CN([C@@H](C)CO)S(=O)(=O)c2ccc(C#CC3(O)CCCC3)cc2O[C@@H]1CN(C)C(=O)c1cccnc1	none (no result: MITF act, Wnt act)
COc1ccccc1S(=O)(=O)N[C@@H]1CC[C@@H](CCNC(=O)C2CCOCC2)O[C@@H]1CO	none (no result: MITF act, Wnt act)
O=C1c2ccccc2NC(c2ccc(-c3cccs3)o2)N1O (centres undefined)	MITF act 83, esBAF inh 67, Wnt act 59
CC(C)(C)NC(=O)NC(=O)COC(=O)c1c(F)cccc1Cl	esBAF inh 50.2
Cc1ccc(-c2ccc(NC(=O)C3C4C=CC(C4)C3C(=O)O)cc2)o1 (centres undefined)	esBAF inh 59 (no result: MITF act, Wnt act)
O=C(NC1CCCCC1)c1ccc(-c2cn[nH]c2)c2ccoc12	esBAF inh 53 (no result: MITF act)
Cc1sc(NC(=O)c2ccc(Br)s2)c(C(N)=O)c1C	esBAF inh inconclusive (no result: Wnt act)
COc1ccc(OCc2cc(C(=O)N(C)C(C)c3ccon3)no2)c(Cl)c1 (centres undefined)	esBAF inh 73
Nc1c(-c2ccccc2)cnn1-c1ccc(C(=O)O)cc1	none (no result: Wnt act)
Cc1ccccc1OCCn1c(=O)sc2ccccc21	esBAF inh 63
O=C1NC(=O)C(=Cc2ccc(Cl)cc2Cl)S1	Wnt act 39 (no result: esBAF inh)
O=[N+]([O-])c1ccc(/C=N\N2CCN(c3ccc(Cl)cc3)CC2)cc1	none (no result: Wnt act)
COc1ccc(OCc2cc(C(=O)N(C)CCC3CCOCC3)no2)c(Cl)c1	esBAF inh 58
CC(=O)CCc1c[nH]c2c(C(=O)O)cccc12	C2C12 statin 104 (no result: Wnt act)
COc1ccc(Cl)cc1C(=O)n1nc(C)cc1C	C2C12 statin 107 (no result: Wnt act)
COc1ccc(C(=O)CSc2ccccc2C(=O)O)cc1	Wnt act 44 (no result: esBAF inh, C2C12 statin)
S=C(NCCc1ccc(Cl)cc1)NC1CCCCC1	MITF act 89, esBAF inh 63
Cc1ccc(S(=O)(=O)Nc2ccc3c(c2)CC(=O)N([C@@H](C)CO)C[C@H](C)[C@H](CN(C)C(=O)NC(C)C)O3)cc1	none (no result: MITF act, Wnt act)
O=C(c1cnccn1)N1CCN(C/C=C/c2ccccc2)CC1	C2C12 statin 102 (no result: Wnt act)
COC(=O)C(C)Sc1nc2c(cnn2-c2ccc(C)cc2)c(=O)[nH]1 (centres undefined)	C2C12 statin 106 (no result: Wnt act)
COc1ccc(S(=O)(=O)N(C)C[C@@H]2Oc3ncc(-c4cc5ccccc5o4)cc3C(=O)N([C@H](C)CO)C[C@@H]2C)cc1	none (no result: MITF act, Wnt act)
O=C(Cn1c(=O)[nH]n(-c2ccccc2)c1=O)N1CCCc2ccccc21	C2C12 statin 86.0
Cc1onc(-c2c(Cl)cccc2Cl)c1NC(=O)NC1CCSC1 (centres undefined)	Wnt act 34 (no result: MITF act, esBAF inh, C2C12 statin)
C[C@@H]1CN([C@H](C)CO)C(=O)c2cc(NC(=O)Nc3ccc4c(c3)OCO4)ccc2O[C@@H]1CN(C)C(=O)NC1CCCCC1	none (no result: MITF act, Wnt act)
COc1ccc(C(=S)NC2CCCCC2)cc1	esBAF inh 50 (no result: Wnt act)
CC(=O)c1cc2c(cc1NC(=O)c1c(-c3ccccc3)noc1C)OCO2	C2C12 statin 85
CO[C@@H]1CN(C)C(=O)c2ccc(NC(C)=O)cc2OC[C@H](C)N(C(=O)C2CC2)C[C@H]1C	none (no result: MITF act, Wnt act)
C[C@@H]1CN([C@@H](C)CO)C(=O)c2cc(NS(=O)(=O)c3cn(C)cn3)ccc2O[C@@H](C)CCCCO[C@H]1CN(C)C(=O)CCC(F)(F)F	none (no result: MITF act, Wnt act, C2C12 statin)
COc1ccc(CNC(=O)C2CCCN(S(=O)(=O)c3c(C)n[nH]c3C)C2)cc1 (centres undefined)	none (no result: Wnt act)
O=C(Nc1ccc(N2CCN(C(=O)c3ccccc3)CC2)cc1)c1cccnc1	none
CCCC(=O)Nc1ccc2c(c1)OC[C@@H](C)N(Cc1ccncc1)C[C@H](C)[C@@H](OC)CN(C)C2=O	none (no result: MITF act, Wnt act)
CC(C)C(=O)Nc1ccc2c(c1)C(=O)N(C)[C@@H]1CC[C@H](CC(=O)NCCCN(C)C)O[C@H]1CO2	none (no result: MITF act, Wnt act)
CC(C)NC(=O)Nc1cccc2c1O[C@H](CN(C)C)[C@H](C)CN([C@H](C)CO)C2=O	none (no result: MITF act, Wnt act)
CSc1nc(-c2ccc(Cl)cc2)nn1S(=O)(=O)c1ccc(Cl)cc1	esBAF inh 47 (no result: MITF act)
Cc1ccc(C(=O)NNC(=O)c2ccco2)cc1	esBAF inh 51
COc1cc(SC)ccc1C(=O)Nc1ccncc1	none (no result: esBAF inh, C2C12 statin)
C[C@H](CO)N1C[C@H](C)[C@@H](CN(C)C(=O)C2CCC2)Oc2ncc(-c3cccc(F)c3)cc2C1=O	none (no result: MITF act, Wnt act)
O=[N+]([O-])c1ccccc1CSc1nnc2ccccn12	esBAF inh 63
C/C=C/c1ccc2c(c1)O[C@@H](CN(C)C(=O)CN(C)C)[C@H](C)CN([C@@H](C)CO)S2(=O)=O	none (no result: MITF act, Wnt act)
CCCCc1n[nH]c2c1/C(=N/O)CC(c1ccccc1)C2 (centres undefined)	none (no result: C2C12 statin)
COc1ccc(Br)cc1S(=O)(=O)Nc1ncccc1C	none (no result: esBAF inh, C2C12 statin)
COc1ccc(CN(C)C[C@H]2Oc3ccc(NC(=O)Cc4cn(C)c5ccccc45)cc3CC(=O)N([C@H](C)CO)C[C@H]2C)cc1	none (no result: MITF act, Wnt act)
CC(=O)N1[C@H](C(=O)N2CCCCC2)[C@@H](CO)[C@@H]2Cn3c(ccc(-c4ccccc4)c3=O)[C@@H]21	none (no result: MITF act, Wnt act)
Cc1csc(SCC(=O)Nc2cccc(S(=O)(=O)N3CCCC3)c2)n1	C2C12 statin 135.8 (no result: Wnt act)
O=C(CN1CCN(Cc2ccccc2)CC1)N1CCCc2ccccc21	none
COc1cc(C)ccc1OCCOc1ccccc1Cl	MITF act 90, esBAF inh 77 (no result: Wnt act)
Cc1ccc(Nc2cc(C)c3c(O)cccc3n2)cc1C	MITF act 111
COc1ccc(NC(=O)c2cc3ccccc3oc2=O)c(OC)c1	esBAF inh 47 (no result: MITF act)
C[C@@H]1CN([C@@H](C)CO)C(=O)c2cc(NC(=O)CCN3CCOCC3)ccc2O[C@H]1CN(C)CC1CCCCC1	none (no result: MITF act, Wnt act)
Cc1nnc(CN(C)C(=O)c2cc(COc3ccc(F)cc3Cl)on2)o1	esBAF inh 53
COc1ccc(C)cc1-n1nnnc1SCc1nc2ccccc2s1	esBAF inh 57 (no result: MITF act)
COc1ccc(S(=O)(=O)N2CCOCC2)cc1NC(=O)c1ccc(Cl)cc1	none

Bioassay records from PubChem BioAssay.
